Here are results for 13 sequences from article doi:10.1101/2024.03.05.583629.

Chain of pT7_6His-AlfaTag-HOXD13 (P35453 263-343): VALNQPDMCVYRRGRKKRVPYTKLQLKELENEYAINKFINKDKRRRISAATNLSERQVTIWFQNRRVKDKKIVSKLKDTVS

The experiment concerns the target pT7_6His-AlfaTag-HOXD13 (human, UniProt P35453 263-343). As to the kind of experiment: PADIT-seq. The note with it: dsDNA, one strand shown.
Consider “CTCGAGGATATCAAGATCTGGCCTCGGCGTTTTAAGCGGAACCTCTAGCTAGCCGACTCACTATAGGGATAATCGCCCTGAGCAAAGACC”, for which the binding signal was found to be 0.144 ± 0.109 log2FC.
In turn, “CTCGAGGATATCAAGATCTGGCCTCGGCTTTTTATCAGGAACCTCTAGCTAGCCGACTCACTATAGGGATAATCGCCCTGAGCAAAGACC” gave a binding signal of 2.36 ± 0.0842 log2FC.
“CTCGAGGATATCAAGATCTGGCCTCGGCGTTATAAAAGGAACCTCTAGCTAGCCGACTCACTATAGGGATAATCGCCCTGAGCAAAGACC” displayed a binding signal of 2.4 ± 0.0697 log2FC.
Under “CTCGAGGATATCAAGATCTGGCCTCGGCCCCGTAAAAGGAACCTCTAGCTAGCCGACTCACTATAGGGATAATCGCCCTGAGCAAAGACC” stands 2.52 ± 0.0899 log2FC; under “CTCGAGGATATCAAGATCTGGCCTCGGCGGTTTAAAAGGAACCTCTAGCTAGCCGACTCACTATAGGGATAATCGCCCTGAGCAAAGACC”, 1.97 ± 0.078 log2FC.
Under “CTCGAGGATATCAAGATCTGGCCTCGGCTTTTTAGTCGGAACCTCTAGCTAGCCGACTCACTATAGGGATAATCGCCCTGAGCAAAGACC” stands -0.553 ± 0.126 log2FC; under “CTCGAGGATATCAAGATCTGGCCTCGGCATTTTACGAGGAACCTCTAGCTAGCCGACTCACTATAGGGATAATCGCCCTGAGCAAAGACC”, 3.41 ± 0.0937 log2FC.
Consider “CTCGAGGATATCAAGATCTGGCCTCGGCCCCTTAAAAGGAACCTCTAGCTAGCCGACTCACTATAGGGATAATCGCCCTGAGCAAAGACC”, for which the binding signal amounted to 2.7 ± 0.0989 log2FC.
As to “CTCGAGGATATCAAGATCTGGCCTCGGCTCCGTAAAAGGAACCTCTAGCTAGCCGACTCACTATAGGGATAATCGCCCTGAGCAAAGACC”, the binding signal was 1.22 ± 0.0847 log2FC.
Regarding “CTCGAGGATATCAAGATCTGGCCTCGGCTTAGTAAAAGGAACCTCTAGCTAGCCGACTCACTATAGGGATAATCGCCCTGAGCAAAGACC”, the binding signal came to 1.23 ± 0.0947 log2FC.
In turn, “CTCGAGGATATCAAGATCTGGCCTCGGCGTGTTAAAAGGAACCTCTAGCTAGCCGACTCACTATAGGGATAATCGCCCTGAGCAAAGACC” had a binding signal of 1.46 ± 0.0736 log2FC.
“CTCGAGGATATCAAGATCTGGCCTCGGCGCGCCGGCGGGAACCTCTAGCTAGCCGACTCACTATAGGGATAATCGCCCTGAGCAAAGACC” gave a binding signal of -1.04 ± 0.18 log2FC.
In turn, “CTCGAGGATATCAAGATCTGGCCTCGGCGGGCCACGCGGAACCTCTAGCTAGCCGACTCACTATAGGGATAATCGCCCTGAGCAAAGACC” gave a binding signal of -1.1 ± 0.106 log2FC.
